This excerpt belongs to a sample that is enriched for hits.
HT1080-NT tox: qHTS for induction of synthetic lethality in tumor cells producing 2HG: qHTS for the HT-1080-NT fibrosarcoma cell line. 360,000 tested, 1.6% active. AID 686970, 2013. Potency, µM (series often up to 46.1 µM), for inactives: at the top dose activity, negative = less viability, most hits filed as cytotoxic. HT-1080-NT fibrosarcoma viability, CellTiter-Glo ATP luminescence, 48 h;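 further: NT is the 2HG producing partner of a matched IDH1 knockdown line; potency means the concentration at half of the fitted maximal effect; 0% = DMSO-treated cells and -100% = media-only wells without cells; nearly all actives have a fitted effect of over 55% in size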
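Viability by CellTiter-Glo luminescence after 48 h compound exposure at 37C of HT-1080-NT cells (750/well, RPMI, 5% FBS). % activity scaled between DMSO wells and medium-only wells, then curve-fitted and categorized by curve class.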
HT1080 IDH1KD tx: qHTS for induction of synthetic lethality in tumor cells producing 2HG: qHTS for the HT-1080-IDH1KD cell line; HT-1080 IDH1 knockdown viability, ATP luminescence, 48 h; 360,000 tested, 2% active; AID 686971, 2013; Potency, µM (doses to about 46.1 µM), inactives show at the highest dose activity, negative = toxicity, usual class: cytotoxic;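 further: potency means the concentration at half of the fitted maximal effect; 0% = DMSO wells and -100% = cell-free medium wells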
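IDH1KD HT-1080 cells, 750/well, RPMI + 5% FBS; compound pinned after 2 h settling; 48 h, 37 °C; CellTiter-Glo luminescence; % activity normalised to DMSO and no-cell wells; curves fitted, classed by r2 and efficacy.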
DT40 TDP1 no CPT: qHTS for Inhibitors of human tyrosyl-DNA phosphodiesterase 1 (TDP1): qHTS in cells in absence of CPT; 420,000 tested, 15% active; Potency, µM (doses to about 46.2 µM), for the others: top-dose activity change, negative = growth inhibition, most hits filed as inhibitors; DT40 Tdp1-/- hTDP1 cells, no CPT, ATP luminescence, 48 h; AID 686978, 2013; further: potency means the concentration at half of the fitted maximal effect; nearly all actives have a fitted effect of over 55% in size
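No-CPT arm: Tdp1-/-;hTDP1 DT40 cells (400/well) plus compounds, incubated ≥48 hr at 37 °C. Readout CellTiter-Glo luminescence.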
TDP1 cell CPT: qHTS for Inhibitors of human tyrosyl-DNA phosphodiesterase 1 (TDP1): qHTS in cells in presence of CPT; chicken DT40 Tdp1-/-;hTDP1 cells + 20 nM CPT, ATP luminescence, 48 h; Potency, µM (highest dose often 46.2 µM), without a hit: at the highest dose activity change, negative = growth inhibition, hits mostly inhibitors; 420,000 tested, 12% active; AID 686979, 2013; further: potency means the concentration at half of the fitted maximal effect; nearly all actives have a fitted effect of over 55% in size
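Cell growth measured by CellTiter-Glo luminescence after a minimum 48 h, 37 C compound exposure with 20 nM CPT in Tdp1-knockout DT40 cells stably expressing hTDP1, seeded 400/well; qHTS titration format.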
IL-1B inflam inh: qHTS for Inhibitors of Inflammasome Signaling: IL-1-beta AlphaLISA Primary Screen. activity change, % at 57.5 µM. THP-1 LPS/ATP IL-1B secretion, AlphaLISA, 16 h; hits give low values. 360,000 tested, 4.7% active; in the data active means activity change below about -50%; inconclusive means mostly about -30% to -49%
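Secreted IL-1B measured by AlphaLISA bead assay after 16 h compound exposure of THP-1 cells; compounds (final up to 57.5 uM) added 1 h before LPS (250 ng/mL) and ATP (1.25 mM) stimulation; lower signal means less secretion.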
12-LOX inh: Primary qHTS assay for inhibitors of human arachidonate 12S-lipoxygenase (ALOX12): Round 2; AID 1671190, 2021; purified 12hLO, xylenol orange hydroperoxide absorbance; Potency, µM (titrated, usually from 108 µM), without a hit: top-dose activity change, negative = inhibition, actives largely listed as inhibitors; 580,000 tested, 1.1% active; further: potency means the concentration at half of the fitted maximal effect
Target sequence (P18054 whole entry, looked up): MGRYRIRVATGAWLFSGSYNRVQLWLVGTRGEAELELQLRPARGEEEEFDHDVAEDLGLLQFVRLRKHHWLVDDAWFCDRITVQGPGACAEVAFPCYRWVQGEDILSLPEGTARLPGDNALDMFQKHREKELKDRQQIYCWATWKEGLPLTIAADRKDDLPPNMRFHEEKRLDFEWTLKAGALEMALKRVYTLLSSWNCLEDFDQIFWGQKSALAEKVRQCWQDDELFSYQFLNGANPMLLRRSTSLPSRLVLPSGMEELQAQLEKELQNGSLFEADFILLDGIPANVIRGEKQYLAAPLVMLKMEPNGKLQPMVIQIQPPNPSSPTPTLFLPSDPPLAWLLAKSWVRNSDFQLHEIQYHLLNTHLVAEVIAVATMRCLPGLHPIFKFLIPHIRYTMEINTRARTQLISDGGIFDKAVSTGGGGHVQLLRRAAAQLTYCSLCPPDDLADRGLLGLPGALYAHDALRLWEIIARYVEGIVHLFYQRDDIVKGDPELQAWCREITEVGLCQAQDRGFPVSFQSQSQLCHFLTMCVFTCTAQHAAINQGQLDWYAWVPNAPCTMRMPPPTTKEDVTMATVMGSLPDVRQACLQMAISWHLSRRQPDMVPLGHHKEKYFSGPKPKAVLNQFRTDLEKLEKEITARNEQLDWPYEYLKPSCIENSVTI
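Purified human 12hLO at 150 nM in 25 mM Hepes, 0.01% Triton X-100, pH 7.0, preincubated 15 min at room temperature with compound. Reaction started with 40 uM arachidonic acid, 30 min at room temperature. Hydroperoxide measured by Fe-xylenol orange, 573/405 nm absorbance ratio.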
* hit, by the source's call; i = inactive; ? = inconclusive; . = not tested or not shown; [ ] = remark or other dose. Unless noted, the call rests on the fitted dose curve; in most records, active means well fitted curve in the direction sought with a large enough effect; inconclusive means small, poorly fitted or top-dose-only effect, or another doubt; inactive means no such curve, though single readings can be large; an effect the other way counts as inactive or inconclusive. Unless noted, on the % scale 0 is the no-effect control and ±100 the full control effect.

SMILES	HT1080-NT tox	HT1080 IDH1KD tx	DT40 TDP1 no CPT	TDP1 cell CPT	IL-1B inflam inh	12-LOX inh
CCCC1=NCCn2cccc21	7.2%	16.2%	-4.4%	-9.3%	9.9	-12.2%
CCOc1cccc(CN2CCCCC23Cc2ccccc2CNC3=O)c1 (stereo unspecified)	.	.	.	.	.	0.4%[6.33 µM]
COc1nc(Cl)cn(-c2ccc(C)cc2)c1=O	9.0%	5.2%	6.8%	7.9%	12.3	19.6%
CCC(C)(C)C1CCc2[nH]nc(C(=O)NC3CCCCC3)c2C1 (stereo unspecified)	0.0%	6.6%	?	11.6µM*	13.3	8.3%
CCCn1c(=O)[nH]c(=O)c2c1nc(-c1cccc(OC)c1)n2CCOC	.	.	.	.	.	-1.1%
CC(C)(C)C1CCC(C(=O)Nc2nccs2)CC1 (stereo unspecified)	11.1%	10.6%	23.1µM*	?	19.6	12.5%
C/C(=N\Nc1nc2ccccc2[nH]1)c1ccc(Cl)s1	?	?	23.1µM*	?	-97.0*	?
C#CNC(=O)C1(CC=C)CCNCC1	8.4%	8.2%	1.4%	6.0%	4.1	-5.6%
CCCCCc1c(-c2ccc(Br)cc2)ncn1CCc1ccccc1OC	16.4µM*	20.6µM*	4.61µM*	6.51µM*	-82.5*	-102.1%
COc1ccc2c(c1)Cc1sc(NC(C)=O)nc1-2	-3.6%	3.3%	4.2%	-13.3%	-20.8	?
Cc1cccc2sc(NC(=O)CCn3cccc3)nc12	-9.8%	-19.3%	-23.7%	4.9%	-51.9*	-6.5%
C[S+](=O)([O-])N1Cc2ccccc2CC2(CCCN2CC2CCCCC2)C1 (stereo unspecified)	.	.	.	.	.	7.2%[6.33 µM]
O=C(C[n+]1cc(-c2ccc(F)cc2)n2c1CCC2)N1c2ccccc2Sc2ccccc21	-12.5%	-12.4%	13µM*	14.6µM*	-50.1*	-11.1%
CCOC(=O)N1CCN(C(=O)COc2ccc(S(=O)(=O)Nc3ccc(OCC)cc3)cc2)CC1	-5.4%	?	23.1µM*	?	4.2	27.5%
CC(=O)Oc1ccc2oc(=O)c(-c3ccccc3)c(C)c2c1	.	.	.	.	.	89.6%
COc1ccccc1N(CC(=O)NCCSCc1ccccc1)S(=O)(=O)c1ccccc1	-1.5%	-11.5%	23.1µM*	?	-20.5	-3.8%
Cc1cc(C)c(S(=O)(=O)Nc2ccccc2-c2ccccc2)c(C)c1	-2.2%	-20.0%	20.6µM*	?	i	-16.5%
CCN(C(=O)c1cc(S(=O)(=O)N2CCCC2)cn1C)c1ccc(OC)cc1	.	.	-26.1%	-19.0%	.	-18.6%
Cc1ccc(S(=O)(=O)c2nc(-c3ccc(F)cc3)oc2N2CCN(c3ccccc3)CC2)cc1	.	.	18.4µM*	?	.	-8.0%
CCc1ccc(C=C2SC(=S)N(CCCC(=O)Nc3ccc(C(=O)O)cc3)C2=O)cc1	-28.6%	-29.2%	18.4µM*	?	-6.1	?
Cc1cc(OCC(=O)N(C)C2CCCCC2)cc(C)c1Cl	17.8%	9.4%	20.6µM*	?	0.0	-13.7%
Nc1nc(NCc2ccccc2)sc1C(=O)c1ccc(F)cc1	.	.	.	.	.	4.2%
CC(Sc1ccc(Cl)cc1)C(=O)NNC(=O)c1ccccc1O (stereo unspecified)	?	?	7.31µM*	16.4µM*	162.9	i

Screening data from PubChem BioAssay.
